Records with an inconclusive call do not appear. Activity calls are given as the source filed them. Unless noted, the call rests on the fitted dose curve; in most records, active means well fitted curve in the direction sought with a large enough effect in the repeat runs; inconclusive means weak or mixed curves; inactive means no such curve, though single readings can be large; an effect the other way counts as inactive or inconclusive.
Assays:
[1] = qHTS assay to identify small molecule antagonists of the vitamin D receptor (VDR) signaling pathway - cell viability counter screen (AID 743225); further: nearly all actives have a fitted effect of over 50% in size
Summary of the method: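 In this counter screen, VDR-bla HEK 293T cells receive test compound plus 3 nM final calcitriol for 16 h at 37C. Room-temperature steps of 2 h with the beta-lactamase substrate, then 30 min with CellTiter-Glo, precede the luminescence read.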

[2] = qHTS assay to identify small molecule agonists of the NFkB signaling pathway (AID 1159509; active means well fitted curve in the direction sought with a large enough effect in the signal ratio in the repeat runs, not every such curve was filed as active; the % refers to the signal ratio; further: series mostly up to about 61 µM)
Summary of the method: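 After overnight attachment, reporter cells received test compounds, DMSO or positive controls and were incubated 5 hr at 37 C. FRET substrate was then added for 1.5 hr at room temperature before dual-emission fluorescence reading.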

[3] = qHTS assay to identify small molecule agonists of the NFkB signaling pathway - cell viability counter screen (AID 1159515; calls by dose curve; further: series mostly up to about 61 µM; nearly all actives have a fitted effect of over 55% in size)
Summary of the method: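 Using the same wells as the NFkB reporter read, ME-180 NFkB-bla cells given compounds for 5 hr were assessed for viability via CellTiter-Glo, with luminescence taken after a 30 min room-temperature incubation.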

[4] = qHTS assay to identify small molecule agonists of the endoplasmic reticulum stress response signaling pathway (AID 1159516; active means well fitted activation curve with a large enough effect in the signal ratio in the repeat runs, not every such curve was filed as active; the % refers to the signal ratio)
Summary of the method: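 An ESRE-bla HeLa cell assay: compounds were pin-transferred from DMSO onto overnight-plated cells and left 5 hr at 37 C. Substrate was then loaded for 2 hr at room temperature before reading fluorescence at 460 nm and 530 nm.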

[5] = qHTS assay to identify small molecule agonists of the endoplasmic reticulum stress response signaling pathway - cell viability counter screen (AID 1159517; calls by dose curve;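 further: HeLa cells carrying an ER stress response element beta-lactamase reporter; series mostly up to about 61 µM; nearly all actives have a fitted effect of over 50% in size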)
Summary of the method: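 Counter-screen wells were identical to the reporter wells. Cells were plated at 1,500 per well and dosed for 5 hr, then read for luminescence 30 min after CellTiter-Glo addition.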

[6] = qHTS assay to identify small molecule antagonists of the retinoid-related orphan receptor gamma (ROR-gamma) signaling pathway - cell viability counter screen (AID 1159520); further: nearly all actives have a fitted effect of over 50% in size
Summary of the method: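 Tet-on ROR gamma CHO cells were given compounds for 2 hr, then doxycycline hyclate at 1 uM final, and incubated 16 hr at 37 C. Viability was measured as ATP content by CellTiter-Glo luminescence.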

[7] = target: Nuclear receptor ROR-gamma (Homo sapiens) (UniProt P51449); assay: qHTS assay to identify small molecule antagonists of the retinoid-related orphan receptor gamma (ROR-gamma) signaling pathway (AID 1159521;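 further: CHO cells with doxycycline inducible ROR-gamma driving an RORE luciferase reporter; top concentration of the series differs between compounds; nearly all actives have a fitted effect of over 50% in size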)
Summary of the method: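 Screening format: cell-based luciferase reporter in CHO cells with doxycycline-inducible RORγ. Compound pre-exposure lasts 2 h, doxycycline is 1 uM final, induction runs 16 h at 37 C, and ONE-Glo luminescence is read.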

[8] = qHTS assay to identify small molecule agonists of the AP-1 signaling pathway - cell viability counter screen (AID 1159525; calls by dose curve; further: nearly all actives have a fitted effect of over 55% in size)
Summary of the method: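 AP-1-bla ME-180 cells in Opti-MEM with 0.5% dialyzed FBS, compound exposure 5 h at 37 C in 15-point titration. Viability read in the same wells as ATP content by CellTiter-Glo luminescence, normalised to tetra-n-octylammonium bromide and DMSO controls.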

[9] = qHTS assay to identify small molecule agonists of the AP-1 signaling pathway (AID 1159526; calls by dose curve)
[10] = qHTS assay to identify small molecule agonists of the RXR signaling pathway - cell viability counter screen (AID 1159529)
Summary of the method: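 Viability read-out for the RXR-alpha agonist qHTS: luminescent CellTiter-Glo signal after 30 min at RT. HEK 293T bla reporter cells, 2% charcoal-stripped FBS, 16 hr compound incubation; tetraoctyl ammonium bromide as cytotoxic control.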

[11] = qHTS assay to identify small molecule antagonists of the retinoid acid receptor (RAR) signaling pathway - cell viability counter screen (AID 1159551); further: nearly all actives have a fitted effect of over 35% in size
Summary of the method: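 Retinol-stimulated (1 uM final) C3RL4 cells, compound 6 h, 37 C; readout CellTiter-Glo luminescence (ATP) after 30 min RT incubation.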

[12] = qHTS assay to identify small molecule antagonists of the retinoic acid receptor (RAR) signaling pathway (AID 1159552; further: nearly all actives have a fitted effect of over 50% in size)
Summary of the method: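 Using a RARE-driven luciferase construct in C3RL4 cells, retinol at 1 uM final provided the agonist stimulus while compounds were co-applied. After 6 hours at 37 C, luminescence was recorded to flag inhibitors of retinol signaling.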

[13] = qHTS assay to identify small molecule agonists of the retinoic acid receptor (RAR) signaling pathway (AID 1159553)
Summary of the method: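 Reporter readout comes from luciferase under RARE control in C3RL4 cells; compound exposure lasts 6 hr at 37 C in 5% CO2, and luminescence is recorded following a 30 min room-temperature incubation with reagent.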

[14] = qHTS assay to identify small molecule antagonists of the estrogen related receptor (ERR) signaling pathway - cell viability counter screen (AID 1224818);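 further: series mostly up to about 46 µM; viability measured after 17.5 h of compound exposure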
Summary of the method: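 After a 6 h pre-incubation, ERR cells were dosed by pin tool with compounds, positive/negative controls or DMSO alone. Following 17.5 h at 37 C and 30 min with CellTiter-Fluor, fluorescence was recorded.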

[15] = qHTS assay to identify small molecule antagonists of the estrogen related receptor signaling pathway with the pleiotropic PPARgamma coactivator (PGC) cell viability counter screen (AID 1224822;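 further: series mostly up to about 46 µM; viability read after 17.5 h compound exposure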)
Summary of the method: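 PGC/ERR cells were plated at 2,000 per well and allowed 6 h to settle before compound addition. Following 17.5 h at 37 C, CellTiter-Fluor reagent was added and fluorescence was read 30 min later.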

[16] = target: Retinoic acid receptor RXR-alpha (Homo sapiens) (UniProt P19793); assay: qHTS assay to identify small molecule agonists of the RXR signaling pathway (AID 1159527; calls by dose curve; further: nearly all actives have a fitted effect of over 35% in size)
Summary of the method: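 Fluorescence ratio readout (460 vs 530 nm) from GeneBLAzer RXR-alpha HEK 293T cells after 16 hr compound treatment; cells seeded 5 hr beforehand in low-serum, charcoal-stripped medium.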

[17] = qHTS assay to identify small molecule antagonists of the estrogen related receptor (ERR) signaling pathway (AID 1224819)
Summary of the method: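 Luminescence readout (One-Glo, 30 min, RT) of ERR cell line after 18 h compound exposure at 37 C; cells seeded 2,000/well, pre-incubated 6 h, compounds pinned from DMSO stocks.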

[18] = qHTS assay to identify small molecule agonists of the estrogen related receptor (ERR) signaling pathway (AID 1224820)
Summary of the method: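 Quantitative HTS of the LOPAC library used NTP ERR reporter cells treated 18 h at 37 C. Signal is luminescence after One-Glo addition and a 30 min room-temperature incubation.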

[19] = qHTS assay to identify small molecule agonists of the estrogen related receptor signaling pathway with the pleiotropic PPARgamma coactivator (PGC) (AID 1224823)
Summary of the method: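 Cell-based luciferase assay in the NTP-supplied PGC/ERR line, 2,000 cells/well; 18 h compound exposure at 37 C, luminescence after One-Glo.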

Measured: Potency

Sequence of Retinoic acid receptor RXR-alpha (Homo sapiens) (P19793 whole entry, looked up): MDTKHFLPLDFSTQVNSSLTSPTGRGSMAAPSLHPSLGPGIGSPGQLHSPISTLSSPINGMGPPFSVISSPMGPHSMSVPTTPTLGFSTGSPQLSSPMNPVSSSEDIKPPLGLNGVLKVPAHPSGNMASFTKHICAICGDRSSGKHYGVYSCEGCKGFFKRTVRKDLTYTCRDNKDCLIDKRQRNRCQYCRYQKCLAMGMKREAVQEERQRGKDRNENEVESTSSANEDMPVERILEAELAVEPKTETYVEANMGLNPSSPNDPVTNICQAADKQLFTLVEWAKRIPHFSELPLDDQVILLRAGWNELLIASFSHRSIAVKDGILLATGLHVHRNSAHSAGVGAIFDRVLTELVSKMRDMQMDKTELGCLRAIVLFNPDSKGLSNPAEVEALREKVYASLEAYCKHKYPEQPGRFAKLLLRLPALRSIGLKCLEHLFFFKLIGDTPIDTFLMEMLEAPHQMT

CC(O)C(=O)O (stereo not given)
inactive: [1] | [2] | [3] | [4] | [5] | [6] | [7] | [8] | [9] | [10] | [11] | [12] | [13]

O=S(=O)(O)c1ccc2cc(O)ccc2c1
inactive: [1] | [2] | [3] | [4] | [5] | [6] | [8] | [9] | [10] | [11] | [12] | [13]

Cn1c(=O)c2[nH]cnc2n(C)c1=O
inactive: [1] | [2] | [3] | [4] | [5] | [6] | [8] | [9] | [10] | [11] | [14] | [15]

NC(N)=NC(=O)c1nc(Cl)c(N)nc1N
inactive: [1] | [2] | [3] | [4] | [5] | [6] | [7] | [9] | [10] | [11] | [14] | [15]

O=C(O)c1cccc([N+](=O)[O-])c1
inactive: [1] | [2] | [3] | [4] | [5] | [6] | [7] | [9] | [10] | [11]

CCC1(c2ccccc2)C(=O)NCNC1=O
inactive: [1] | [2] | [3] | [4] | [5] | [6] | [7] | [9] | [10] | [11] | [12] | [13] | [14] | [15]

O=C(c1ccccc1)C(O)c1ccccc1 (stereo not given)
inactive: [1] | [2] | [3] | [4] | [5] | [6] | [7] | [8] | [9] | [10] | [11] | [12] | [13]

CCCNC(=O)NS(=O)(=O)c1ccc(Cl)cc1
inactive: [1] | [2] | [3] | [4] | [5] | [6] | [7] | [9] | [16] | [10] | [11] | [12] | [13] | [14] | [15]

C/C=C/c1ccc(OC)cc1
inactive: [1] | [2] | [3] | [4] | [5] | [6] | [7] | [9] | [16] | [10] | [11]

Cc1ccc(O)cc1
inactive: [1] | [2] | [3] | [4] | [5] | [6] | [7] | [9] | [10] | [11] | [12] | [13]

Cc1cc(=O)n(-c2ccccc2)n1C
inactive: [1] | [2] | [3] | [4] | [5] | [6] | [7] | [8] | [9] | [10] | [11] | [12] | [13]

Nc1ccc(C(=O)O)cc1
inactive: [1] | [2] | [4] | [5] | [6] | [7] | [8] | [9] | [16] | [10] | [11] | [12] | [13]

Cc1ccc(C)c(OCCCC(C)(C)C(=O)O)c1
inactive: [1] | [2] | [3] | [4] | [5] | [6] | [7] | [9] | [10] | [11] | [12] | [13]

O=C(O)/C=C\C(=O)O
inactive: [1] | [2] | [3] | [4] | [5] | [6] | [7] | [9] | [16] | [10] | [11]

Cc1ccccc1C(OCCN(C)C)c1ccccc1 (stereo not given)
inactive: [1] | [2] | [3] | [4] | [5] | [6] | [7] | [8] | [10] | [11] | [12] | [13] | [14] | [17] | [18] | [15] | [19]

CC(C)(Oc1ccc(C2CC2(Cl)Cl)cc1)C(=O)O (stereo not given)
inactive: [1] | [2] | [4] | [5] | [6] | [7] | [8] | [9] | [16] | [10] | [11] | [12] | [13] | [14] | [15]

CC1(C)[C@@H]2CC[C@@]1(C)C(=O)C2
inactive: [1] | [2] | [4] | [5] | [6] | [7] | [8] | [9] | [10] | [11] | [12] | [13]

COc1c2occc2cc2ccc(=O)oc12
inactive: [1] | [2] | [4] | [5] | [6] | [8] | [9] | [10] | [11] | [12] | [13]

Cc1ccc(S(=O)(=O)NC(=O)NN2CCCCCC2)cc1
inactive: [1] | [2] | [4] | [5] | [6] | [7] | [8] | [9] | [10] | [11] | [12] | [13] | [14] | [17] | [18] | [15] | [19]

Reference: PubChem BioAssay (Tox21)
